# Laboratory results: PubChem BioAssay AID1159580 (chemical genetic matrix, 2015)
# Several values for one entry are separate records, joined by “and”; a condition that tells them apart may be missing. Equal entries are not always repeated. In all, about 5,500 compounds went through this assay and about 2,000 (36%) were called active. Inconclusive results (about 18%) are left out. Some of the results follow. Unmarked numbers belong to inactive results. Rule as the data show it: active = normalized growth mostly below about 0.91 (no sharp cut-off); inconclusive = no clear call, values can overlap the other calls; inactive = mostly above about 0.92.
# Assay: chemical genetic growth profiling, strain panel (AID 1159580);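 also: tested at 20 µM; growth read once vehicle control cultures reached saturation at 30 °C; 1 = growth at the plate median or of vehicle wells; lower values mean less growth of the strain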
# Conditions: S. cerevisiae deletion strains, growth OD
compound,measurement,setting,value
C=C[C@@](C)(O)CCC1C(=C)C[C@H](O)C2C(C)(C)CCCC12C (some centres not stated),normalized growth,"locus YAL013W, strain DEP1, hits give low values",1.01
same,normalized growth,"locus YAL021C, strain ccr4, hits give low values",1.01
same,normalized growth,"locus YAL026C, strain drs2, hits give low values",0.972
same,normalized growth,"locus YAL030W, strain snc1, hits give low values",0.996
same,normalized growth,"locus YBL061C, strain skt5, hits give low values",0.988
same,normalized growth,"locus YBR009C, strain hhf1, hits give low values",0.986
same,normalized growth,"locus YBR021W, strain FUR4, hits give low values",0.998
same,normalized growth,"locus YBR023C, strain chs3, hits give low values",0.978
same,normalized growth,"locus YBR171W, strain sec66, hits give low values",0.976
same,normalized growth,"locus YBR229C, strain ROT2, hits give low values",1.01
same,normalized growth,"locus YBR231C, strain swc5, hits give low values",1
same,normalized growth,"locus YBR279W, strain paf1, hits give low values",0.998
same,normalized growth,"locus YCL011C, strain gbp2, hits give low values",0.991
same,normalized growth,"locus YCL016C, strain dcc1, hits give low values",0.971
same,normalized growth,"locus YCL029C, strain bik1, hits give low values",1.02
same,normalized growth,"locus YCL061C, strain MRC1, hits give low values",0.98
same,normalized growth,"locus YCL069W, strain vba3, hits give low values",0.999
same,normalized growth,"locus YCR088W, strain abp1, hits give low values",0.99
same,normalized growth,"locus YDL005C, strain med2, hits give low values",0.976
same,normalized growth,"locus YDL035C, strain GPR1, hits give low values",0.991
same,normalized growth,"locus YDL040C, strain nat1, hits give low values",0.997
same,normalized growth,"locus YDL074C, strain BRE1, hits give low values",0.974
same,normalized growth,"locus YDL101C, strain DUN1, hits give low values",1.01
same,normalized growth,"locus YDL134C, strain PPH21, hits give low values",1.01
same,normalized growth,"locus YDL185W, strain tfp1, hits give low values",1.02
same,normalized growth,"locus YDL192W, strain arf1, hits give low values",1.02
same,normalized growth,"locus YDR001C, strain nth1, hits give low values",0.989
same,normalized growth,"locus YDR069C, strain doa4, hits give low values",0.99
same,normalized growth,"locus YDR101C, strain arx1, hits give low values",1
same,normalized growth,"locus YDR137W, strain rgp1, hits give low values",0.859
same,normalized growth,"locus YDR150W, strain NUM1, hits give low values",1.01
same,normalized growth,"locus YDR159W, strain sac3, hits give low values",1.01
same,normalized growth,"locus YDR162C, strain NBP2, hits give low values",0.994
same,normalized growth,"locus YDR195W, strain ref2",1.05
same,normalized growth,"locus YDR297W, strain sur2, hits give low values",0.993
same,normalized growth,"locus YDR318W, strain mcm21, hits give low values",1.02
same,normalized growth,"locus YDR334W, strain swr1, hits give low values",0.993
same,normalized growth,"locus YDR335W, strain msn5, hits give low values",1.01
same,normalized growth,"locus YDR388W, hits give low values",1.02
same,normalized growth,"locus YDR392W, strain spt3, hits give low values",0.628 (active)
same,normalized growth,"locus YDR502C, strain sam2, hits give low values",1.01
same,normalized growth,"locus YEL003W, strain gim4, hits give low values",1
same,normalized growth,"locus YEL037C, strain rad23, hits give low values",0.987
same,normalized growth,"locus YEL061C, strain CIN8 (second series), hits give low values",0.992
same,normalized growth,"locus YEL061C, strain CIN8, hits give low values",1.01
same,normalized growth,"locus YER015W, strain faa2, hits give low values",0.995
same,normalized growth,"locus YER016W, strain bim1, hits give low values",0.996
same,normalized growth,"locus YER110C, hits give low values",1.03
same,normalized growth,"locus YER111C, strain swi4, hits give low values",0.976
same,normalized growth,"locus YER155C, strain BEM2 (second series), hits give low values",1.01
same,normalized growth,"locus YER155C, strain BEM2, hits give low values",1.01
same,normalized growth,"locus YER167W, strain BCK2, hits give low values",1.01
same,normalized growth,"locus YFR010W, strain ubp6, hits give low values",1.01
same,normalized growth,"locus YGL078C, strain dbp3, hits give low values",1.02
same,normalized growth,"locus YGL086W, strain mad1, hits give low values",1.02
same,normalized growth,"locus YGL167C, strain pmr1, hits give low values",0.97
same,normalized growth,"locus YGL173C, strain kem1, hits give low values",0.974
same,normalized growth,"locus YGL227W, strain vid30, hits give low values",0.997
same,normalized growth,"locus YGL240W, strain doc1, hits give low values",1
same,normalized growth,"locus YGL248W, strain PDE1, hits give low values",1.01
same,normalized growth,"locus YGL253W, strain hxk2, hits give low values",0.984
same,normalized growth,"locus YGR078C, strain PAC10, hits give low values",1
same,normalized growth,"locus YGR135W, strain pre9, hits give low values",1
same,normalized growth,"locus YGR229C, strain SMI1, hits give low values",1
same,normalized growth,"locus YGR252W, strain gcn5, hits give low values",0.995
same,normalized growth,"locus YHR013C, strain ard1, hits give low values",1.02
same,normalized growth,"locus YHR027C, strain rpn1, hits give low values",1
same,normalized growth,"locus YHR030C, strain SLT2, hits give low values",1.01 and 0.934
same,normalized growth,"locus YHR079C, strain IRE1 (second series), hits give low values",1.02
same,normalized growth,"locus YHR079C, strain IRE1, hits give low values",0.955
same,normalized growth,"locus YHR094C, strain hxt1, hits give low values",1.02
same,normalized growth,"locus YHR129C, strain ARP1, hits give low values",1.01
same,normalized growth,"locus YHR142W, strain chs7, hits give low values",0.957
same,normalized growth,"locus YHR200W, strain rpn10, hits give low values",1.04
same,normalized growth,"locus YIL066C, strain RNR3, hits give low values",1.02
same,normalized growth,"locus YIL073C, strain SPO22, hits give low values",1.06
same,normalized growth,"locus YIL125W, strain kgd1, hits give low values",1.02
same,normalized growth,"locus YIR030C, strain dcg1, hits give low values",1.02
same,normalized growth,"locus YJL092W, strain hpr5, hits give low values",0.993
same,normalized growth,"locus YJL095W, strain BCK1 (second series), hits give low values",0.992
same,normalized growth,"locus YJL095W, strain BCK1, hits give low values",0.999 and 0.952
same,normalized growth,"locus YJL115W, strain asf1, hits give low values",0.99
same,normalized growth,"locus YJL129C, strain trk1, hits give low values",0.966
same,normalized growth,"locus YJL134W, strain LCB3, hits give low values",1.01
same,normalized growth,"locus YJL154C, strain vps35, hits give low values",0.997
same,normalized growth,"locus YJL164C, strain tpk1, hits give low values",0.982
same,normalized growth,"locus YJL166W, strain qcr8, hits give low values",0.981
same,normalized growth,"locus YJL168C, strain set2, hits give low values",1.03
same,normalized growth,"locus YJL187C, strain SWE1 (second series), hits give low values",1
same,normalized growth,"locus YJL187C, strain SWE1, hits give low values",0.991
same,normalized growth,"locus YJR043C, strain POL32, hits give low values",0.997
same,normalized growth,"locus YJR066W, strain TOR1, hits give low values",0.923
